Holding throughout (set-up): scale not given: direction of the effect not stated beside the values
For assay [1], the target named is Protein translocase subunit SecA (Escherichia coli (strain K12)) (UniProt P10408). Nature of the assay: Assay to Identify E. coli SecA ATPase Inhibitors. In kind it is functional. The following applies: 30 µM.
The target in assay [2] is T1, Ubiquitin-activating enzyme e1, putative (Leishmania donovani (strain BPK282A1)) (UniProt E9BSI1).
T1 sequence (whole entry): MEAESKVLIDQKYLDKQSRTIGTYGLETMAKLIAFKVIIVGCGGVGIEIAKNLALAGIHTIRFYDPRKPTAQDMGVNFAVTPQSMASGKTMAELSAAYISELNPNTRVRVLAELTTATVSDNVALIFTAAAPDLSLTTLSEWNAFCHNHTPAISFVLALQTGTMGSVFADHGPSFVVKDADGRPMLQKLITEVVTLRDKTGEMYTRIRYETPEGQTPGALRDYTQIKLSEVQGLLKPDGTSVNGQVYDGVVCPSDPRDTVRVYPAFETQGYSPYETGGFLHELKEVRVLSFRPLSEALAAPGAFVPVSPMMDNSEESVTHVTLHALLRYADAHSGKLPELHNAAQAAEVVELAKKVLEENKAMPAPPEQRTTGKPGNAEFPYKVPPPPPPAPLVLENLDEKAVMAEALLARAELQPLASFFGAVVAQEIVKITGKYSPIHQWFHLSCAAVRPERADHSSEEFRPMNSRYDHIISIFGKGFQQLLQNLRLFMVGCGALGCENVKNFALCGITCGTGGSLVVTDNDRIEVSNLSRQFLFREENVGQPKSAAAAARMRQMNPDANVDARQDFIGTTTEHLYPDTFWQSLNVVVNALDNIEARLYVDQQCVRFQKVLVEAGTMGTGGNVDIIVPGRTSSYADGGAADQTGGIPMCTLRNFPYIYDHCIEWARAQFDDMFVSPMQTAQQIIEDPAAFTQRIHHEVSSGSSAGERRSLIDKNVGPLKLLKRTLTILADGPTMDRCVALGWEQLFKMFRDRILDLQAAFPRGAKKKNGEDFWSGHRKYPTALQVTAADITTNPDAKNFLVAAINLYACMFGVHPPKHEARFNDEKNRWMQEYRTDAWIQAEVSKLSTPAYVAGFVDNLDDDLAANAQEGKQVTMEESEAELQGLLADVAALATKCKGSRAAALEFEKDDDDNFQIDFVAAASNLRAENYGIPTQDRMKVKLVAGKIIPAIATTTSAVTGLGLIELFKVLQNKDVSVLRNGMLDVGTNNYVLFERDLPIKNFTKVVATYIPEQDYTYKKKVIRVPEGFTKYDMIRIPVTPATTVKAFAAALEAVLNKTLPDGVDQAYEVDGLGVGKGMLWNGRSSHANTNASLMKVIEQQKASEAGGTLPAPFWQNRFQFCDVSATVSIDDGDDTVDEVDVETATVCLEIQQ
Description: Leishmania donovani Ubiquitin Activating Enzyme (LdE1). In kind it is functional. The following applies: 30 µM.

Assay [3] concerns the target Sialic acid-binding Ig-like lectin 9 (Homo sapiens) (UniProt Q9Y336). Description: Hs-Siglec9 ALPHAscreen SOP 20170721. The following applies: 10 µM.
The subject of a further assay is Trypanosoma cruzi. Nature of the assay: Trypanosoma cruzi phosphomannomutase and mannose-1-phosphate guanylyltransferase assay. In kind it is functional. The following applies: 10 µM.
For assay [4], the target named is T2, Arginase-2, mitochondrial (Homo sapiens) (UniProt P78540).
T2 sequence (whole entry): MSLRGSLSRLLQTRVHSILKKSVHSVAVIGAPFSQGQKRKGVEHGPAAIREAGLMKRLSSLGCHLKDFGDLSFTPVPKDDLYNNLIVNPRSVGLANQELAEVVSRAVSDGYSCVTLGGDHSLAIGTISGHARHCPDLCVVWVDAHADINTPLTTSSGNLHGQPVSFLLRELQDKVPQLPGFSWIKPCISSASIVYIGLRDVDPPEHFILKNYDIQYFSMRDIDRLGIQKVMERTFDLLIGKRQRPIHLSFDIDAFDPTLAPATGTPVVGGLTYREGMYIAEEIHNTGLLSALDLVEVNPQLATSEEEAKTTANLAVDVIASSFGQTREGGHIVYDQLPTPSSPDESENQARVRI
Nature of the assay: in vitro enzyme assay to detect the production of urea directly proportional to the activity of Arginase II. Further: in the data most compounds retested in dose-response had high values. In kind it is functional. Conditions: 33.3 µM.

The target in assay [5] is T3, Proteasome subunit beta (Trypanosoma cruzi) (UniProt O96673).
T3 sequence (whole entry): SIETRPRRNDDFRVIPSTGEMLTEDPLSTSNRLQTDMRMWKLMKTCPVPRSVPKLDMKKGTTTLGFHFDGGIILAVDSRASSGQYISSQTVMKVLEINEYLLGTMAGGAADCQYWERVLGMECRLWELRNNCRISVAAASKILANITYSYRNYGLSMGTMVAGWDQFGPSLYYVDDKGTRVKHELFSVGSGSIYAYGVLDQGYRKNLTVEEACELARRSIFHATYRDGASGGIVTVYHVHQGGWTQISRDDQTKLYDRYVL
Description: Trypanosoma cruzi proteasome chymotrypsin-like activity (TcProtChymo) assay. Further: in the data most compounds retested in dose-response had high values. In kind it is functional. Conditions: 9.37 µM.

A further assay is filed under the species Homo sapiens. Description: To identify inhibition of the IFN signalling (Jak-Stat) pathway via expression of an eGFP reporter gene under the control of an IFN-stimulated response element (ISRE) containing MxA promoter. In kind it is functional. The following applies: 30 µM. (In a reporter assay the amount or activity of a reporter protein is the signal.)

Assay [6] has as its target T4, Tyrosyl-tRNA synthetase, putative (Trypanosoma cruzi (strain CL Brener)) (UniProt Q4DSP6).
T4 sequence (whole entry): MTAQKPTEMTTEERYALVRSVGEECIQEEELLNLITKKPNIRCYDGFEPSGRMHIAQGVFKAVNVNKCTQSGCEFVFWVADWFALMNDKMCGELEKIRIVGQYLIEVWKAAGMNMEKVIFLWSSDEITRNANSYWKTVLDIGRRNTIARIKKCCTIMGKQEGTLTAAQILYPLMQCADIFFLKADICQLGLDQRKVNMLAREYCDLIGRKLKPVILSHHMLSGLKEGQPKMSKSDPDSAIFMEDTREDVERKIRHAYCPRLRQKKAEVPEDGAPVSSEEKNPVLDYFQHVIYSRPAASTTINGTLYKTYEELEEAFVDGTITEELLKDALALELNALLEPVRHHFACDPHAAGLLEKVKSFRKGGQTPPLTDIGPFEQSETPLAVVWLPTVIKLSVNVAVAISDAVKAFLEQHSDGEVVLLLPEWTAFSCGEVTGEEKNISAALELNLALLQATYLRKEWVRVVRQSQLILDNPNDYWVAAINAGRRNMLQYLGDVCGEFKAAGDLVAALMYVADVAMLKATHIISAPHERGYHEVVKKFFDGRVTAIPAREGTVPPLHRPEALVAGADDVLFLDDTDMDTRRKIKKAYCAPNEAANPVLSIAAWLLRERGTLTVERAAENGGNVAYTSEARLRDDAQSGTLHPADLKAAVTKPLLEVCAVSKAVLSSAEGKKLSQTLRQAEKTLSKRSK
Description: Trypanosoma cruzi tyrosyl tRNA synthetase (TcYRS) _High Tyrosine SOP. Further: in the data most compounds retested in dose-response had high values. In kind it is functional. The following applies: 30 µM.

For assay [7], the target named is T4, Tyrosyl-tRNA synthetase, putative (Trypanosoma cruzi (strain CL Brener)). Description: Trypanosoma cruzi tyrosyl tRNA synthetase (TcYRS) SOP. Conditions: 30 µM. In kind it is functional.
In assay [8] the target is Chromo domain-containing protein 1 (Saccharomyces cerevisiae (strain ATCC 204508 / S288c) (Baker's yeast)) (UniProt P32657). Description: ScCHD-1 Enzyme Inhibition Assay. Further: in the data most compounds retested in dose-response had high values. In kind it is functional. Conditions: 30 µM.
Chromo domain-containing protein 1 (Saccharomyces cerevisiae (strain ATCC 204508 / S288c) (Baker's yeast)), sequence (P32657 whole entry, the tested form may be a part): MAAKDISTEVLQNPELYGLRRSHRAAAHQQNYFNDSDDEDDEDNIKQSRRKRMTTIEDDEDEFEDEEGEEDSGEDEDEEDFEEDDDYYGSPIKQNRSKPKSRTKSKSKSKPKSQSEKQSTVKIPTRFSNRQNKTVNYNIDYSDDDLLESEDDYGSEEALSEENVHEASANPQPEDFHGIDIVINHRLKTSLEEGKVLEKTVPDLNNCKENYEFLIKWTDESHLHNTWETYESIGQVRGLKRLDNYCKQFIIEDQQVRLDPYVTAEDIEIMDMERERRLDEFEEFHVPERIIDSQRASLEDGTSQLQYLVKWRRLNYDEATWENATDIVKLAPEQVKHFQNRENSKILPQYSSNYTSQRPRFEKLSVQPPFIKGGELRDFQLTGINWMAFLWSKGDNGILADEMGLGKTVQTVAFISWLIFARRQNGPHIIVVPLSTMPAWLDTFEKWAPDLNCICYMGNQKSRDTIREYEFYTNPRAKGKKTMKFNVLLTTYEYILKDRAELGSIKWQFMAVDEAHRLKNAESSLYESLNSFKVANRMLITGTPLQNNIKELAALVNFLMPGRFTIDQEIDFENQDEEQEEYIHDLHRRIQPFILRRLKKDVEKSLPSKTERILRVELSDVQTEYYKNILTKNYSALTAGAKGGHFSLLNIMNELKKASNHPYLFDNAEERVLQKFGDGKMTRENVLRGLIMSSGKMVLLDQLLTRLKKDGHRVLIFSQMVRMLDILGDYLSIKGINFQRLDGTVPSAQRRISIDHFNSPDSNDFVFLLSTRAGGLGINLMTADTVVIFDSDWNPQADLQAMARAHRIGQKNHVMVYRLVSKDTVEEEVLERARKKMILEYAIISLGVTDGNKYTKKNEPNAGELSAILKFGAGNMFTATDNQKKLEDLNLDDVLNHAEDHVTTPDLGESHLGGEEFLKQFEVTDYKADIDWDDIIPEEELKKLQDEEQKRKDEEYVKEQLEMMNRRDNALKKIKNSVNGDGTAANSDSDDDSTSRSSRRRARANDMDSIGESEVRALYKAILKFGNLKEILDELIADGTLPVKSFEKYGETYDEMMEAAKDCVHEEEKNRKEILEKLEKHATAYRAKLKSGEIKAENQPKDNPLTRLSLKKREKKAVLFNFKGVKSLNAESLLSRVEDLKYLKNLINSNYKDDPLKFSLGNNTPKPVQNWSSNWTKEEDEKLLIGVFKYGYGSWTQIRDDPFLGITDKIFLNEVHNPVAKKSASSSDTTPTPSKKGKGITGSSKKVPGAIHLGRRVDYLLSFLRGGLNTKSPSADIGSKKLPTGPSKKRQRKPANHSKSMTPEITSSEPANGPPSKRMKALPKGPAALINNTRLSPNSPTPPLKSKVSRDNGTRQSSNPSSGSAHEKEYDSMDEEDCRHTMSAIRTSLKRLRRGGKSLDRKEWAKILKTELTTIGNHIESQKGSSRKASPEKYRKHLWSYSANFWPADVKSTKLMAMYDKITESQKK

For some assays here: Measured potencies and affinities stand elsewhere.

Sialic acid-binding Ig-like lectin 9 (Homo sapiens), sequence (Q9Y336 whole entry): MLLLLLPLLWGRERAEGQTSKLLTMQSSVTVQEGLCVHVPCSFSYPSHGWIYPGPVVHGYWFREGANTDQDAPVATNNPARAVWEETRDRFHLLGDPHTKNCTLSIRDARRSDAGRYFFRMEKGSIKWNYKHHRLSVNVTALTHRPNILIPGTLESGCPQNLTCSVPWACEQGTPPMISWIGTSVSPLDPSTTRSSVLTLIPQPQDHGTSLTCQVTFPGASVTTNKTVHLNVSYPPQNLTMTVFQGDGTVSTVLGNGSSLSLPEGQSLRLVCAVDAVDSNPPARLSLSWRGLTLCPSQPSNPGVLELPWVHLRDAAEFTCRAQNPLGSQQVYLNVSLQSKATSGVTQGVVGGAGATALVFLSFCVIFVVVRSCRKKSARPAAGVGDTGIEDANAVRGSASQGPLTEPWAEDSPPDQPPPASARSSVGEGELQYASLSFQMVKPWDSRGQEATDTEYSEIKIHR
Protein translocase subunit SecA (Escherichia coli (strain K12)), sequence (P10408 whole entry): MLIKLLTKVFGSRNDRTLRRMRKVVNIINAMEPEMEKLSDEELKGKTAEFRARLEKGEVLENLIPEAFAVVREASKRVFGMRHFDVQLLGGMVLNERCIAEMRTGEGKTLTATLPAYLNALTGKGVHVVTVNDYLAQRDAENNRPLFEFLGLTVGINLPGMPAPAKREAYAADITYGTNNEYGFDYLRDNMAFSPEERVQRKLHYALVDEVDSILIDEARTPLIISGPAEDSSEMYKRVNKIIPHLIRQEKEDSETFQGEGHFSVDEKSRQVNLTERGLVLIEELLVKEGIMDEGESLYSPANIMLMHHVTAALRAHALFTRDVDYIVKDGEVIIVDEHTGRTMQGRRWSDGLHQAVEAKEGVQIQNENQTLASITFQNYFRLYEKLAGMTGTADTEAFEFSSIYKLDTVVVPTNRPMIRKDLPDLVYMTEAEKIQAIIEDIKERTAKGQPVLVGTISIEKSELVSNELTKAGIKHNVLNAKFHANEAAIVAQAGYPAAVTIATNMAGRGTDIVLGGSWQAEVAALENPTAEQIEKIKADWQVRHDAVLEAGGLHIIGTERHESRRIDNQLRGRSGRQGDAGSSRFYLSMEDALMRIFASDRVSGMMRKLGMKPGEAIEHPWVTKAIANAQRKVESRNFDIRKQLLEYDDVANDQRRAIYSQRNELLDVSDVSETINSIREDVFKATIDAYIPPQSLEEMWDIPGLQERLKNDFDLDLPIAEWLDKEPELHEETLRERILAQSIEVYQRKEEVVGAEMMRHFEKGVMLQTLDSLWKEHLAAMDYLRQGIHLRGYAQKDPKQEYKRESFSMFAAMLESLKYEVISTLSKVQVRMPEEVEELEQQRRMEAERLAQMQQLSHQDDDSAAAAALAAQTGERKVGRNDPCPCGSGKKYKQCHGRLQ

Take `Cc1ccoc1-c1nnc(CN2CCn3c(nnc3C3CC3)C2)o1`: the Percent Effect was -3.51% in [1]; 0% in assay [2]; -0.995% in assay [3]; 0.201% in the assay with Trypanosoma cruzi; 0.444% in [4]; -4.16% in assay [5]. Also, the Percent Effect in the assay filed under Homo sapiens is 7.27%; in [6], -1.58%; in assay [7], -10.3%; in assay [8], -2.12%.
As to `CN(C)C(=O)N1C[C@H]2CCC[C@@]2(COc2ccccn2)C1`, the Percent Effect in assay [1] was -6.8%; in [2], 6.49%; in assay [3], -3.98%; in the assay with Trypanosoma cruzi, -4.58%; in assay [4] it was -6.07%; in assay [5], 10.9%. The Percent Effect is 6.85% in the assay listed under Homo sapiens, -0.526% in assay [6], 5.13% in assay [7] and -2.37% in assay [8].
Turning to `Cc1nc(CNCC2CN(C)CCO2)cs1` (stereo not given), the Percent Effect in assay [1] was -4.87%; in [2], 18.2%; in [3], 4.98%; in the assay with Trypanosoma cruzi, 3.73%; in assay [4] it was -3.89%; in assay [5] it was 1.05%. For the same compound, the Percent Effect is -7.33% in the assay listed under Homo sapiens, 1.96% in assay [6], 21.2% in [7] and -11.4% in assay [8].
On to `CCC(=O)N1CCCC1c1nccnc1Nc1nc(C)cc(C)n1` (stereo not given), for which the Percent Effect in assay [1] is -0.0687%; in assay [2] it was 14.7%; in assay [3] it was 0.282%; with Trypanosoma cruzi, 0.789%; in assay [4] it was 2.21%; in [5], 15.8%. Further, the Percent Effect is 6.52% in the assay listed under Homo sapiens, 2.12% in assay [6], 7.5% in [7] and -21.6% in [8].
`Fc1ccc(CN2CCC(c3n[nH]c4ncccc34)CC2)cc1F`: the Percent Effect is -7.07% in [1]; 4% in assay [2]; -2.28% in [3]; -6.11% with Trypanosoma cruzi; -0.885% in assay [4]; 3.94% in [5]. The Percent Effect in the assay listed under Homo sapiens was 16.9%; in assay [6], -4.23%; in assay [7], -5%; in assay [8], -26.5%.
In the case of `COc1ccc(OC)c(Sc2ncccc2C(=O)N(C)CCC#N)c1`, the Percent Effect in [1] was -2.48%; in assay [2] it was 16.9%; in assay [3], -3.09%; in the assay on Trypanosoma cruzi it was 0.75%; in assay [4], 0%; in assay [5], 15.5%. Also, the Percent Effect is 32.7% in the assay listed under Homo sapiens, 4.83% in assay [6], 10% in assay [7] and -12.2% in assay [8].
For the compound `Cc1cncc(C2CCCN(C(=O)c3cccn3C)C2)n1` (stereo not given), the Percent Effect in assay [1] was -1.26%; in assay [2], 17.3%; in assay [3], -0.809%; in the assay on Trypanosoma cruzi, 1.97%; in [4], 1.33%; in assay [5], 13.3%. Further, the Percent Effect is -5.79% in the assay filed under Homo sapiens, 7.41% in assay [6], 12.5% in assay [7] and -25% in assay [8].
In the case of `CNc1snc(C)c1C(=O)N1CCCC(n2ccnc2C(C)C)C1` (stereo not given), the Percent Effect is -0.908% in assay [1]; 0% in assay [2]; 1.03% in assay [3]; 2.21% in the assay on Trypanosoma cruzi; 0.444% in assay [4]; 5% in assay [5]. The Percent Effect in the assay listed under Homo sapiens is 14.7%; in [6], 1.58%; in assay [7] it was 0%; in [8], -1.07%.
On to `c1cc(-c2noc(CN3CCn4c(nnc4C4CC4)C3)n2)co1`, for which the Percent Effect in assay [1] was -1.2%; in assay [2] it was 12.8%; in [3], 1.91%; in the assay with Trypanosoma cruzi, 4.04%; in assay [4], 6.15%; in assay [5], 2.13%. Also, the Percent Effect in the assay listed under Homo sapiens turned out to be 16.4%; in assay [6] it was 7.18%; in assay [7] it was 10.8%; in assay [8] it was 2.97%.
Consider `CC[C@@H]1N(Cc2ccsc2)CCC[C@]12CCC(=O)N2CCOC`, for which the Percent Effect in [1] was -4.26%; in [2], 19.5%; in assay [3], -1.28%; in the assay with Trypanosoma cruzi, -3.19%; in assay [4], 4.11%; in [5], 10.9%. The Percent Effect in the assay listed under Homo sapiens was -2.54%; in [6] it was 7.73%; in assay [7] it was 7.5%; in assay [8], -3.65%.
For the compound `CNc1ccc(CC2CCCN(C(=O)c3cncnc3C)C2)nn1` (stereo not given), the Percent Effect in [1] is 3.9%; in assay [2] it was 12%; in assay [3], -5.1%; in the assay on Trypanosoma cruzi it was -6.31%; in [4] it was 8.41%; in [5] it was 13%. Moreover, the Percent Effect in the assay listed under Homo sapiens was 4.65%; in [6], 1.06%; in assay [7], 10%; in assay [8], -22.6%.

Source of the values: ChEMBL document CHEMBL3988442, “University of Dundee, Small-Polar-MMV Screening Library” (2021).
